Rows were chosen to be rich in hits. Some 6.1% of all compounds tested hit in one or more screens of this group.
D1 antagonist – Antagonist of Human D 1 Dopamine Receptor: qHTS; D(1A) dopamine receptor (Homo sapiens), P21728; HEK293 TREx D1 cells, calcium flux, dopamine EC80; stronger effect = lower value; activity change, negative = inhibition, % at 10 µM; 360,000 tested, 3.2% active; AID 504652, 2011; in the data active = activity change below about -30%
Target sequence (P21728 whole entry, looked up): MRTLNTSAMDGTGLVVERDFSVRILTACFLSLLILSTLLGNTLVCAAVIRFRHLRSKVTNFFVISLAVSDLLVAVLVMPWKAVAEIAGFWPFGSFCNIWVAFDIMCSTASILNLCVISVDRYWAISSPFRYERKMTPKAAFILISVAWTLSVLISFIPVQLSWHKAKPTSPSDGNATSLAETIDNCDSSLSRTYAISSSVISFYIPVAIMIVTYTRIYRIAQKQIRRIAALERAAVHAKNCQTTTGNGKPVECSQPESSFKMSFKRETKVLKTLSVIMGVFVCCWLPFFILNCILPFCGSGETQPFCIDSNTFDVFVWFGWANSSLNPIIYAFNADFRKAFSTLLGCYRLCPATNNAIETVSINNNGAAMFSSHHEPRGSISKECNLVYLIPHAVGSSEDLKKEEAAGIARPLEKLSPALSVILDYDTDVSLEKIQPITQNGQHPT
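Antagonism measured as reduced calcium response to an EC80 dopamine addition following 180 s compound pre-read; cells were inducible HEK293 Trex D1 plated overnight at 30 C, read kinetically at 1 cycle/sec.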
D3 antag – qHTS of D3 Dopamine Receptor Antagonist: qHTS; D(3) dopamine receptor (Homo sapiens), P35462; D3R cells, DiscoveRx beta-arrestin luminescence, antagonist mode; stronger effect = lower value; max response, negative = inhibition, %; 360,000 tested, 2.5% active; in the data active = max response below about -50%; inconclusive = no clear call, values can overlap the other calls
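Cells expressing the human receptor were seeded at 1500 cells/well, incubated overnight at 37 degrees C in 5% CO2, then exposed to library compounds with dopamine controls for 90 minutes at 37 degrees C before luminescent detection.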
D1 agonist – Allosteric Agonists of the Human D1 Dopamine Receptor: qHTS | D(1A) dopamine receptor (Homo sapiens), P21728 | HEK293 T-REx D1 cells, calcium flux, agonist mode | activation, % at 2 µM | 360,000 tested, 1% active; in the data active = activation above about 30%
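Inducible HEK293 T-REx D1 cells, force-coupled to calcium signalling, were plated at 4000 cells/well with tetracycline and held overnight at 30 C. After no-wash calcium dye loading, compound-evoked calcium rise over 180 s flagged agonists.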
D1 potentiator – Potentiators of Human D1 Dopamine Receptor: qHTS. D(1A) dopamine receptor (Homo sapiens), P21728. HEK293 TREx D1 cells, calcium flux, dopamine EC20 potentiation. potentiation, % at 10 µM. 360,000 tested, 0.036% active; in the data active = potentiation above about 30%
DRD3 agonist – qHTS of D3 Dopamine Receptor Agonist: qHTS; max activation, %; D(3) dopamine receptor (Homo sapiens), P35462; 410,000 tested, 0.58% active; D3R DiscoveRx beta-arrestin cells, luminescence, 90 min; in the data active = max activation above about 30%
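Agonist-mode cell screen: cells plated at 1500/well and incubated overnight at 37 °C, then exposed to library compounds for 90 min at 37 °C. Detection reagent was added for 30–60 min at room temperature, and luminescence was read.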
Numbers stand for hits; n = inactive; u = inconclusive; x = no result shown; ! = repeats disagree.

SMILES | D1 antagonist | D3 antag | D1 agonist | D1 potentiator | DRD3 agonist
Cc1ccc(-n2ncc(C#N)c2/N=C/N2CCN(C)CC2)cc1 | n | -76 | n | n | n
O=C(CCCSc1ccccc1)Nc1cccc(CO)c1 | -34.2 | n | n | x | n
CCOc1ccc(-c2nn(-c3ccccc3)cc2C2NC(=O)NC(C)=C2C(=O)OC(C)C)cc1 (stereo unspecified) | n | x | n | n | n
N#CC(C#N)=C1C=CC=CN1/C(=C\c1ccco1)C(=O)c1ccccc1 | -75.4 | -106.4 | n | n | n
COc1cccc(-c2nn(-c3ccccc3)cc2/C=C\C(=O)c2cccs2)c1 | n | n | 33 | n | n
O=C(O)C1C2C=CC(C2)C1C(=O)NCc1ccco1 (stereo unspecified) | x | n | n | n | n
COc1ccc(C(=O)NC(Oc2ccccc2)C(Cl)(Cl)Cl)cc1 (stereo unspecified) | -80 | n | n | n | n
COc1ccc(CCNC(=O)Cc2c(C)c3cc4c(C(C)(C)C)coc4c(C)c3oc2=O)cc1 | n | x | n | n | n
O=C(CC1Nc2ccccc2NC1=O)c1ccccc1 (stereo unspecified) | n | x | 68 | n | x
Cc1nn2c(C)c(C(=O)NCc3cccc(Br)c3)cnc2c1-c1ccccc1 | n | x | n | n | n
COc1cc(CNCc2cccc3ccccc23)cc(OC)c1 | n | u | n | n | n
Cc1csc(NC(=O)CSc2nncn2C)n1 | n | -63 | n | n | n
CC(=O)Nc1ccc(C2=CC(=O)C[C@H](c3ccc(Cl)cc3)C2)cc1 | -53 | n | n | n | n
CN(Cc1ccccc1)C(c1ccnc2ccccc12)c1nnnn1-c1ccc2c(c1)OCCO2 (stereo unspecified) | x | n | x | x | 50.2
COc1ccc([C@H]2CC(=O)C=C(c3cc(C)ccc3OC)C2)cc1 | n | -58 | n | n | n
Cc1ccc(S(=O)(=O)Nc2ccc(O)c3ccccc23)c(C)c1 | n | -53 | n | n | n
COc1cc(C2OC(=O)c3c2ccc(OC)c3OC)ccc1O (stereo unspecified) | n | x | n | n | x
O=C(CCN1CCCCC1)Nc1ccc(Br)cc1 | n | -69 | n | n | n
COc1ccc(OC)c(S(=O)(=O)NCCc2csc3nc(-c4ccccc4)nn23)c1 | x | x | n | n | n
COc1ccc(Cn2c(=O)n(-c3ccc(OC)cc3)c(=O)c3c2c2cc(OC)ccc2n3C)cc1 | n | x | n | n | n
CCN(CC)CCCN(C(=O)c1ccco1)c1nc(-c2ccc(C)cc2)cs1 | n | u | n | n | n
Cc1nc2ccc(S(=O)(=O)Nc3ccc(-c4nc5cccnc5s4)cc3)cc2s1 | -54 | n | n | n | n
C[C@@H](O[C@H]1OCCN(Cc2n[nH]c(=O)[nH]2)[C@H]1c1ccc(F)cc1)c1cc(C(F)(F)F)cc(C(F)(F)F)c1 | x | x | x | x | n
CC(=O)N1c2ccc(S(=O)(=O)NCC3CCC(C(=O)Nc4cc(C)ccc4C)CC3)cc2CC1C (stereo unspecified) | n | x | n | n | n
Cn1cc(S(=O)(=O)N2CCCC2)cc1C(=O)NCc1ccc(Cl)cc1 | -33 | n | n | n | n
SMILES | D1 antagonist | D3 antag | D1 agonist | D1 potentiator | DRD3 agonist
COc1ccc(NC(=S)NC(NC(=O)C(C)C)C(Cl)(Cl)Cl)c([N+](=O)[O-])c1 (stereo unspecified) | n | -69.4 | n | n | n
CCOC(=O)/C(C#N)=C/c1cc(C)n(-c2ccc(C)cc2)c1C | -75 | u | n | n | n
Cc1ccc(C)c(N2CCN(CC3CC=CCC3)CC2)c1 (stereo unspecified) | n | -73 | n | n | n
Cc1c(C(=O)N2CCCCC2)oc2ccccc12 | x | n | x | x | n
CC(C)C(c1nnnn1C1CCCCC1)N1CCc2ccccc21 (stereo unspecified) | n | n | n | n | n
Cc1onc(-c2ccccc2)c1-c1nnc(-c2ccccc2C(F)(F)F)o1 | n | n | n | n | n
CC1CN(c2ccc([N+](=O)[O-])c(NCCOc3ccccc3)c2)CCN1 (stereo unspecified) | n | u | 32 | n | n
COc1ccc(-c2noc(CSc3nnc(C)n3-c3ccc(C)cc3)n2)cc1 | n | x | n | n | n
Cc1ccc2onc(CC(=O)N3CCN(c4cc(Cl)ccc4C)CC3)c2c1 | n | x | n | n | n
CC1CCc2c(sc3ncnc(N4CCOCC4)c23)C1 (stereo unspecified) | n | n | n | n | n
Cc1ccc(-c2nc(S(=O)(=O)c3ccccc3)c(SCC(=O)NC3CCCCC3)o2)cc1 | n | x | n | n | n
COc1ccc(N2CCN(S(=O)(=O)CCNC(=O)Cc3ccc(Cl)cc3)CC2)cc1 | n | x | n | n | n
CCOC(=O)C1CCCN(C(=O)CC(C)c2ccccc2)C1 (stereo unspecified) | -33 | n | n | n | n
Cc1ccc(O)c(N)c1 | x | -105.3 | n | n | n
CCOC(=O)c1cnc(-n2nc(C)cc2C)nc1NC1CCCC1 | n | n | 48 | n | n
CN(Cc1ccccc1)c1ncnc2c1nnn2C | x | x | n | n | n
S=c1[nH]nc(-c2ccncc2)n1/N=C/C=C/c1ccco1 | n | n | n | n | n
Oc1cccc(/C=N\Nc2nncc(-c3ccccc3)n2)c1 | -37 | n | n | n | n
CN(c1ccc(OCC(=O)OCC(=O)Nc2ccccc2)cc1)S(=O)(=O)c1cccs1 | -47 | n | n | n | n
COC(=O)c1c(-c2ccc(Br)cc2)csc1NC(=O)Cc1ccc(OC)c(OC)c1 | n | n | n | n | n
COc1ccc(NC(=O)c2cnc3sc(N4CCOCC4)nn3c2=O)c(OC)c1 | n | x | n | n | n
Cc1ccc(C(=O)c2cc([N+](=O)[O-])ccc2N2CCCCC2)c(C)c1 | n | -56 | n | n | n
Cc1ccccc1OCC(=O)NNC(=O)Cc1ccc(S(=O)(=O)N2CCOCC2)s1 | -38 | n | n | n | n
CC(C)(C)SCCNC(=O)/C=C/c1cccc([N+](=O)[O-])c1 | n | n | n | n | n
COC(=O)c1cn(-c2ccccc2)nc1-c1ccccc1 | n | n | n | n | n
CCOc1ccc(-c2c(C)nn3c(C)c(C(=O)NCCc4ccc(C)cc4)cnc23)cc1OCC | n | x | n | n | n
Fc1ccc2cnc(-c3ccccc3)c(-c3cccc(C(F)(F)F)c3)c2c1 | x | -64 | n | n | n
Cc1ccnc(NC(c2ccsc2)c2ccc3ccc(C)nc3c2O)c1 (stereo unspecified) | n | -98 | n | n | n
Cn1c(=O)c2c(ncn2CC(COCc2ccccc2)OCc2ccccc2)n(C)c1=O (stereo unspecified) | -55.2 | n | n | n | n

Assay outcomes (PubChem BioAssay)
